In PubChem BioAssay AID2314 (National Center for Advancing Translational Sciences (NCATS), 2010) one finds max response data, which are given here for 104 compounds.

Values joined by “and” are separate entries in the source; they are usually repeats but may differ in a detail not shown here. Equal values may be shown once. In all, about 300,000 compounds went through this assay and about 37,000 (12%) were called active. No stated cut-off is given here; in the data, active means max response mostly above about 13% (no sharp cut-off); inactive means mostly below about 14%. This excerpt belongs to a sample that is enriched for actives.

A short description of this experiment: Cycloheximide Counterscreen for Small Molecule Inhibitors of Shiga Toxin. Further: read at 38.3 µM for the half of the compounds with a filed dose; 0% is about no effect. Conditions: cell reporter, cycloheximide protein synthesis inhibition counterscreen; hits give high values. (In general: A counterscreen serves to expose hits that act by an unwanted route or on another target.)
Turning to `COC(=O)c1ccccc1NC(=O)c1ccccc1NS(C)(=O)=O`, the max response is -1.19% (inactive).

For the compound `CCOC(=O)NNC(=O)c1ccc(Cl)cc1`, the max response was 6.53% (inactive).

With `COc1ccc(-c2csc(NC3OC(=O)c4ccccc43)n2)cc1` (centres undefined), the max response is 20% (active).

As to `COC(=O)CSc1nc2ccccc2c(=O)n1Cc1ccccc1`, the max response is 12.7% (inactive).

In the case of `CS/C(=C\C(=O)c1ccco1)Nc1ccccc1Cl`, the max response was 38.1% (active).

On to `Cc1ccccc1-n1c(SCC(=O)Nc2cccc3ccccc23)nc(O)cc1=O`, for which the max response is -2.55% (inactive).

As to `Cc1nn(-c2ncc(C(F)(F)F)cc2Cl)c(=O)n1-c1ccccc1`, the max response was 0.461% (inactive).

As for `CCc1cc(C(c2ccccc2OC)N2CCOCC2)c(NC(=O)c2ccccc2)s1` (centres undefined), the max response is 12.9% (inactive).

`C=CCN(c1ccccc1C(=O)NCC(=O)OCC)S(=O)(=O)c1ccc(C)cc1`: the max response was -3.9% (inactive).

As for `CN(C(=O)COC(=O)c1nc(Cl)ccc1Cl)C1CCS(=O)(=O)C1` (centres undefined), the max response was -1.17% (inactive).

With `CCN(CC)S(=O)(=O)c1ccc(Cl)c(C(=O)NCCN2CCOCC2)c1`, the max response is -7.58% (inactive).

On to `O=C1CSC(=S)N1c1ccc(O)cc1`, for which the max response was 0.99% (inactive).

In the case of `Oc1ccccc1CN1CCN(C(c2ccccc2)c2ccccc2)CC1`, the max response is 2.23% (inactive).

Consider `Cc1ccsc1C(=O)N[C@@H](C)c1nnc2ccccn12`, for which the max response is -2.38% (inactive).

Take `COc1ccc(C(=O)OCC(=O)NCC2CCCCC2)cc1S(=O)(=O)N1CCCc2ccccc21`: the max response is -2.88% (inactive).

As to `CCOc1ccc(C(=O)NCCCN2CCCC2=O)cc1`, the max response was 16.9% (active).

In the case of `COc1ccc(N2CCN(S(=O)(=O)c3ccc4c(c3)N(C(C)=O)CCO4)CC2)cc1`, the max response was 2.5% (inactive).

Turning to `C/C(=N\NC(=O)CNc1cccc2ccccc12)c1ccc(Br)s1`, the max response was -2.1% (inactive).

In the case of `COc1ccccc1Oc1ccc(N2CC(C(=O)OCC(=O)c3ccc(F)cc3)CC2=O)cc1` (centres undefined), the max response was 1.71% (inactive).

As to `N#CC1=C(N)Oc2c(c(=O)oc3ccccc23)C1c1ccccc1OC(=O)c1cccs1` (centres undefined), the max response was 1.47% (inactive).

With `Cc1ccc2c(c1)N(CC(=O)NCCCN1CCCCC1)C(=O)c1cccnc1O2`, the max response was 1.05% (inactive).

For the compound `COc1ccc(OCC(=O)N2CCN(C(=O)c3cccs3)CC2)cc1`, the max response was -2.3% (inactive).

Take `c1ccc2sc(SNC3CCCCC3)nc2c1`: the max response is 43.3% (active).

For the compound `CCC1SC2=NCCN2C1(O)c1ccc(Cl)cc1` (centres undefined), the max response was -0.782% (inactive).

`Fc1ccc(CNCc2ccc(Br)cc2)cc1`: the max response was 2.17% (inactive).

For the compound `O=c1[nH]c(=S)[nH]c2[nH]c(=S)[nH]c12`, the max response was -3.22% (inactive).

In the case of `O=C(CN1CCN(c2ccc(Cl)cc2)CC1)N1CCCC1`, the max response is 6.76% (inactive).

In the case of `c1ccc(-c2nc(NCc3ccco3)c3ccccc3n2)cc1`, the max response is 16.8% (active).

With `COc1ccc(C(=O)/C=C/c2cccnc2)c(OC)c1`, the max response is 8.73% (inactive).

Regarding `CCCSc1nsc(N)n1`, the max response is 22.8% (active).

For `CSc1ncc(C(=O)NCCCc2ccccc2)c(C)n1`, the max response is 10.8% (inactive).

For the compound `CC1CCC(C(C)C)C(=O)/C1=C\c1ccc(NC(=O)CCC(=O)O)cc1` (centres undefined), the max response was -5.07% (inactive).

Consider `CCC(C)N1C(=O)S/C(=C/c2ccc(Sc3nc4ccccc4[nH]3)o2)C1=O` (centres undefined), for which the max response is 8.57% (inactive).

In the case of `Cc1ccc(NC(=O)c2c(NC(=O)CCC(=O)O)sc3c2CCCCC3)cc1`, the max response is 39.3% (active).

Turning to `Cc1ccc(-c2noc(C3CCCN(C(=O)c4cccc(Cl)c4)C3)n2)o1` (centres undefined), the max response was 47.3% (active).

`Fc1ccccc1OCCSc1nc2ccccc2o1`: the max response is 26.3% (active).

Take `O=C(Nc1ccc2oc(-c3ccc4ccccc4c3)nc2c1)c1cccs1`: the max response was 42.5% (active).

For `C/C(=N\NC(=O)c1cccnc1)c1ccc(-c2ccccc2)cc1`, the max response was 12.6% (active).

Take `COc1ccccc1N(CC(=O)Nc1ccccc1C(=O)N1CCCC1)S(C)(=O)=O`: the max response was -4.06% (inactive).

On to `COc1cc(/C=C/C(=O)OCC(=O)Nc2cccc(Oc3ccccc3)c2)ccc1O`, for which the max response was 10.4% (inactive).

Take `O=C(Oc1ccc(Br)cc1C(=S)N1CCOCC1)c1cccc([N+](=O)[O-])c1`: the max response was -2.16% (inactive).

Take `COc1ccc2oc(=O)c(C(=O)NCc3ccccn3)cc2c1`: the max response is 30.2% (active).

As to `C=C(C)CNC(=S)/N=c1\scc(C)n1CC`, the max response is 10.1% (inactive).

For the compound `O=C(Nc1cc(C(F)(F)F)ccc1Cl)c1cc(C2CC2)on1`, the max response was -4.3% (inactive).

`CC(=O)Nc1ccc(C(=O)CSc2nc3ccc(C)cc3[nH]2)cc1`: the max response is 19.9% (active).

With `Cc1cc2c(cc1C)[n+](C)cn2CC(O)COCC1CC=CCC1` (centres undefined), the max response was -1.8% (inactive).

`O=C(CSc1nc2ccccc2[nH]1)Nc1nc(-c2ccccc2)c(-c2ccccc2)o1`: the max response was 0.677% (inactive).

Consider `O=C(c1cccs1)N(C(=O)c1cccs1)c1ccccn1`, for which the max response was 21.4% (active).

For the compound `COc1cc(NC(=O)c2ccccc2NS(=O)(=O)c2ccc(Cl)s2)cc(OC)c1`, the max response was 7.35% (inactive).

On to `CCCC(=O)n1nc(-c2ccccc2)nc1N`, for which the max response was -1.34% (inactive).

`Cn1nnc(NC(=O)CSc2ncn[nH]2)n1`: the max response is -1.09% (inactive).

In the case of `COc1ccccc1OCc1nc2ccccc2s1`, the max response is 27.4% (active).

For `Cc1[nH]c2ccccc2c1SCC(=O)Nc1nccs1`, the max response is 29.5% (active).

On to `COc1ccc(C(=O)N/N=C2\CCS(=O)(=O)c3ccc(F)cc32)cc1OC`, for which the max response is -4.85% (inactive).

`COc1ccc(C(=O)Cc2cnn(-c3ccccc3)c2)c(O)c1`: the max response is 39.4% (active).

For the compound `COc1ccc(CNS(=O)(=O)c2ccc(NC(=O)N3CCCCC3)cc2)cc1`, the max response was 2.3% (inactive).

`CCN(CC)C(=O)C(=O)Nc1cccc(Br)c1`: the max response was 36.1% (active).

In the case of `CCCC1(C(=O)OCC)NC(c2ccc(N(C)C)cc2)C2C(=O)N(c3ccc4c(c3)OCCO4)C(=O)C21` (centres undefined), the max response was -5.79% (inactive).

Turning to `O=C(Cc1ccccc1)N/N=C/c1ccc(Cl)cc1Cl`, the max response is 12% (inactive).

Regarding `O=C(Nc1nnc(Cc2ccc(Cl)cc2)s1)c1cccnc1`, the max response was 1.24% (inactive).

As to `Cc1ccc2c(c1)N(CC(=O)N1CCC(O)CC1)C(=O)CO2`, the max response is -1.82% (inactive).

As for `Cc1cccc(N2C(=O)SC(SC(=Nc3ccccc3)Nc3ccccc3)C2=O)c1` (centres undefined), the max response is 50% (active).

On to `NC(=O)N/N=C\c1cccs1`, for which the max response is 5.02% (inactive).

`Cc1cccc(OCC(=O)NCCNC(=O)c2cccnc2)c1`: the max response is -6.99% (inactive).

With `Cc1ccc(-c2nn(-c3ccccc3)cc2/C=C/C(=O)Nc2cccc(S(N)(=O)=O)c2)cc1`, the max response is 6.92% (inactive).

As for `Cc1c(C)c2c(OCC(=O)NCCCO)cc3c(c2oc1=O)CCC(C)(C)O3`, the max response was 0.89% (inactive).

On to `COc1ccc(C(CCN(Cc2ccc(OC)c(OC)c2)C(=O)CCl)c2ccccc2)cc1` (centres undefined), for which the max response was -1.89% (inactive).

For `c1ccc(-c2cn3c(n2)CCc2ccc4cccnc4c2-3)cc1`, the max response was 11.1% (inactive).

Turning to `COc1ccc(CNC(=O)C(NS(=O)(=O)c2cccc3nsnc23)C(C)C)cc1` (centres undefined), the max response is 2.57% (inactive).

`Clc1nc(NC2CCCC2)nc(N2CCOCC2)n1`: the max response is -1.13% (inactive).

`CC(=O)c1c(C)oc2ccc(NS(=O)(=O)c3ccccc3)cc12`: the max response was -4.79% (inactive).

Consider `COc1ccc(C2CC(c3ccccc3)=NN2C(=O)COC(=O)COc2ccccc2)cc1` (centres undefined), for which the max response is 2.88% (inactive).

Regarding `CCN(c1ccc(NC(=O)COC(=O)CCc2nc3ccccc3n2-c2ccccc2)cc1)C(C)C`, the max response was 6.5% (inactive).

In the case of `CC(C)C[C@H](NC(=O)C1CCC(CNC(=O)[C@@H]2CCCN2C(=O)OC(C)(C)C)CC1)C(=O)O` (some centres undefined), the max response was 0.405% (inactive).

As for `O=C(CSc1ncnc2c1cnn2CCc1ccccc1)Nc1ccc(F)cc1`, the max response was 2.37% (inactive).

On to `Cc1ccc(-c2nc3ccccc3[nH]2)cc1NC(=O)c1sc2ccccc2c1Cl`, for which the max response is -0.874% (inactive).

As to `Cc1nc2ccccc2c(=O)n1NC(=O)c1ccccc1`, the max response was -1.37% (inactive).

Consider `O=C(NCCc1csc(-c2ccccc2)n1)c1ccccc1F`, for which the max response is 17.6% (active).

Regarding `Cc1cc(S(=O)(=O)NC2CCCCC2)ccc1OCC(=O)NCc1cccnc1`, the max response is -2.89% (inactive).

With `O=C1/C(=C/c2coc3ccc(O)cc3c2=O)SC(=S)N1c1ccccc1`, the max response was -2.68% (inactive).

As to `O=C1C2C(c3ccccc3)CC=CC2C(c2ccoc2)N1Cc1ccccc1` (centres undefined), the max response is 0.409% (inactive).

In the case of `COc1ccc(CN2CCNC(=O)C2CC(=O)NCc2cn[nH]c2-c2ccccc2)c(F)c1` (centres undefined), the max response is -3.59% (inactive).

As for `CC(C)OCCCNC(=O)CN1C(=O)/C(=C/c2ccccc2F)Oc2ccccc21`, the max response was -1.24% (inactive).

In the case of `CCOc1cc(/C=N/Nc2cc(C)nc3ccc(C)cc23)ccc1O`, the max response was 17.3% (active).

As to `O=C(NCc1ccccc1)c1ccc(S(=O)(=O)Nc2cccc(C(F)(F)F)c2)cc1`, the max response was 2.15% (inactive).

On to `Cc1cc(NC(=O)CSCc2ccccc2C)no1`, for which the max response is 12.4% (inactive).

Take `CCCc1nn(C)c2c(=O)[nH]c(-c3cc(S(N)(=O)=O)ccc3OCC)nc12`: the max response is -4.06% (inactive).

Take `CN(C(=O)CN1C(=O)CCSc2ccc(S(=O)(=O)N3CCCC3)cc21)c1ccccc1`: the max response was 1.23% (inactive).

Take `Cc1ccc(-c2noc(-c3ccccc3C(=O)NCC3CCCO3)n2)cc1` (centres undefined): the max response is 27.2% (active).

As to `Cc1ccccc1C(=O)OC1OC(=O)C(Cl)=C1Nc1ccccc1` (centres undefined), the max response was 0.412% (inactive).

With `C=CCn1c(SCc2c(C)noc2C)nc2sc3c(c2c1=O)CCC(C)C3` (centres undefined), the max response was -3.64% (inactive).

`CCCCOC(=O)c1ccc(NC(c2ccc(C)cc2)P(=O)(OC)OC)cc1` (centres undefined): the max response is -2.29% (inactive).

With `COc1ccccc1CN1CCNC(=O)C1CC(=O)N(C)CC1CCOCC1` (centres undefined), the max response was -1.38% (inactive).

Consider `Cc1c(C2=CCN(S(=O)(=O)c3ccc(Cl)cc3)CC2)c2ccccc2n1C`, for which the max response is -3.88% (inactive).

As to `O=C(NCC(=O)N(c1ccccc1)C(C(=O)NCC1CCCO1)c1ccccc1)c1cccs1` (centres undefined), the max response was -2% (inactive).

On to `C#C[C@]1(O)CC[C@H]2[C@@H]3CCC4=CC(=O)CC[C@@H]4[C@H]3CC[C@@]21CC`, for which the max response was -12.5% (inactive) and -2.99% (inactive) and -5.94% (inactive).

Turning to `O=C(O)c1cccc(NC(=S)N/N=C/c2c[nH]c3ccccc23)c1`, the max response is 19.9% (inactive).

As for `CSc1ccc(C(=O)C2CCCN(C(=O)c3ccc(C)nc3)C2)cc1` (centres undefined), the max response was -0.923% (inactive).

Regarding `O=C(O)/C=C\C(=O)Nc1ccc(OCc2ccccc2)cc1`, the max response was 21.5% (inactive).

Consider `Fc1ccc(-n2c(Cc3ccccc3)nnc2SCc2nc(-c3ccc(Cl)cc3)no2)cc1`, for which the max response was -3.26% (inactive).

Take `O=C(Nc1cccc2cccnc12)c1cccc(Cl)c1`: the max response was 49.1% (active).

As to `O=C(Nc1ccc(Cl)cc1)c1cccc(OC(=S)N2CCOCC2)c1`, the max response was 21.3% (inactive).

For `N/C(Cc1ccc([N+](=O)[O-])cc1)=N\OC(=O)COc1ccc2ccccc2c1`, the max response is -3.82% (inactive).

In the case of `CC(=O)N1CCN(CC(=O)Nc2ccc(C)c(F)c2)CC1`, the max response was -6.08% (inactive).
